PubChem BioAssay (NCATS)
Inconclusive results are not listed. Calls follow the shape of the dose curve; as a rule, active = well fitted curve in either direction with a large enough effect (not every such curve was filed as active); inconclusive = small, poorly fitted or top-dose-only effect, or another doubt; inactive = flat fitted curve, though single readings scatter.

experiment: Stat Signaling Pathway (AID 446); details: ME-180 SIE beta-lactamase reporter, IL-6 stimulated, 5 h; at 17.2 µM (top of the series) unless noted;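 also: ME-180 cervical cancer cells given 40 pM IL-6 alongside compound; SIE-controlled beta-lactamase reporter measured as 460/530 nm FRET emission ratio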
In short: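 ME-180 SIE-bla cells; overnight plating; cpd + IL-6 40 pM, 5 h, 37 C; LiveBLAzer 2.5 h RT; 460/530 nm emission ratio. Normalized to 300 pM IL-6 and 125 nM JAK inhibitor controls.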
% is scaled to controls: 0 for no effect and ±100 for the full control effect.

activity, negative = inhibition, inactive:
Clc1ccc(-n2ncc3c(NCc4ccco4)ncnc32)cc1 -20.9%, COc1ccc(N2C(=O)CC(N(Cc3ccc(S(N)(=O)=O)cc3)C(C)=O)C2=O)cc1 (stereo not given) 2.66%, C/C(NC(=O)c1ccccc1F)=C1\C(=O)C[C@@H]2[C@H]1C2(C)C -6.06%, O=C(O)C1CC(=O)n2c(nc3ccccc32)S1 (stereo not given) 6.25%, CCOC(=O)N1CCN(C(=O)c2cn(CC)c3cc(N4CCN(C)CC4)c(F)cc3c2=O)CC1 0.507%, CCCSc1nc(O)c(C2OC(=O)c3c2ccc(OC)c3OC)c(=O)n1C (stereo not given) 3.93%, COc1ccc(C(=O)NCC(=O)n2nc(C)cc2C)cc1OC 16.4%, C=CCNc1nc(N2CCOCC2)c(C#N)c2c1CN(C)CC2 2.07%, COCCNc1nc2c(c(=O)n(Cc3ccc(OC)cc3)c(=O)n2C)n1C -12.3%, O=C1C=C(NCCNc2c(F)c(F)c(CO)c(F)c2F)CCC1 2.13%, Cc1ccc(C(C)C)c(OCCNc2nc3c(c(=O)n(C)c(=O)n3C)n2C)c1 -22.6%, CCCCCCOC(=O)CCn1[nH]c(=O)c2ccccc2c1=O -5.61%, COc1ccc(-c2c3c([nH]c(=S)c2C#N)CCC3)cc1 -7.04%, C=CCn1cnc2c(c1=O)c1nc3ccccc3nc1n2-c1ccc(C)cc1 -8.6%, Oc1oc(-c2ccccc2)nc1C=NCc1ccncc1 22.7%, CC1=C(C(=O)Nc2ccccc2)C(c2ccncc2)C(C#N)=C(SCC(=O)NC(C)C)N1 (stereo not given) -4.3%, CC(=O)Nc1cccc(NC(=O)CSc2nc(C)c(C)c(C)c2C#N)c1 -4.2%, COC(=O)c1ccc(OC(=O)c2ccc(OC)c(OC)c2)c(OC)c1 -2.16%, CCN(CC)CCCN1C(=O)C(=O)/C(=C(/O)c2ccccc2)C1c1ccccn1 (stereo not given) 3.59%, CN(C)c1nc2n(c(=O)n1)C(C#N)CS2 (stereo not given) 5.84%, C=CC(O)Cc1c(C)n[nH]c1C (stereo not given) 7.01%, CCN(CC)CCN1C(=O)C(=O)/C(=C(/O)c2ccc(C)cc2)C1c1cccnc1 (stereo not given) 7.25%, O=S(=O)(c1cccc2nsnc12)N1CCN(C/C=C/c2ccccc2)CC1 -15.9%, C/C=C/c1ccccc1OCc1ccc(C(=O)O)o1 -2.17%, COc1ccc(C(=O)NCCCCCC(=O)O)cc1OC 2.88%, CC1(C)Cc2c(sc3ncn4nnnc4c23)CO1 2.69%, Nn1c(SCC(=O)Nc2ccc3c(c2)OCCO3)nnc1C(F)(F)F 9.15%, CCN=C1SC(C(=O)Nc2ccc(Cl)c(Cl)c2)CC(=O)N1CC (stereo not given) 4.81%, COc1cccc(OC)c1-c1nn2c(-c3ccco3)nnc2s1 -4.43%, N/C(CCN1CCCCC1)=N/O 2.5%, COc1ccc(/C(O)=C2\C(=O)C(=O)N(Cc3ccco3)C2c2cc(OC)ccc2OC)cc1 (stereo not given) -17.9%, COc1ccccc1-n1c(=O)c2c3c(sc2n2c(SC(C)C)nnc12)CCC3 10.5%, Cc1nnc(SCc2nc3ccccc3[nH]2)s1 4.08%, CC(O)CNc1nc2c(c(=O)n(C)c(=O)n2C)n1Cc1cccc(C(F)(F)F)c1 (stereo not given) -0.279%, O=C(NCc1ccco1)c1ccc(=O)[nH]n1 -5.82%, COCCCNC(=O)C(C#N)c1nc2ccccc2nc1N1CCCC1 (stereo not given) 20.8%, O=c1c2ccccc2ncn1Cc1ccco1 2.8%, C=CCNc1sc(C(=O)C2CC2)c(N)c1C#N -6.27%, CN(C)c1ccc(O)c2c1CC1CC3[C@@H](N(C)C)C(=O)C(C(N)=O)=C(O)[C@]3(O)C(=O)C1=C2O (stereo not given in full) -13.5%, COC(=O)CNc1nc(-c2cccnc2)nc2ccccc12 -8.59%
